Assay results taken from PubChem BioAssay.

Biological target: Streptavidin (Streptomyces avidinii) (UniProt P22629)
Sequence (P22629 whole entry, looked up): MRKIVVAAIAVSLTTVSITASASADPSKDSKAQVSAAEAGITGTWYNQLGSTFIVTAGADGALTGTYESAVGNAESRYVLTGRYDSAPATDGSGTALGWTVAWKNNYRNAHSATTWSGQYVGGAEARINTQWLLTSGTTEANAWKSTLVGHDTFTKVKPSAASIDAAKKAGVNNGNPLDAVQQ
Assay: compounds binding control protein streptavidin – biophysical, small-molecule microarray, 635/667 nm fluorescence, artefact control for SMM compound annotation, primary screen (AID 1147);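 further: signal reflects streptavidin binding to arrayed compounds as a control protein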
Conditions: higher = more signal
Compound `C=C(CCCC)/C(=C/C[C@@H](OC(C)=O)c1ccc(OCCO)cc1)c1cc(C(=O)OC)ccc1OC` has a composite z-score of 0.313.
With `C=CCNC(=O)[C@H]1[C@@H]2C(=O)O[C@@H](c3ccccc3)[C@@H](c3ccccc3)N2[C@@H](c2ccc(OCCO)cc2)[C@]12C(=O)Nc1ccc(C#Cc3ccc(OC)cc3)cc12` the composite z-score was 0.918.
For `CC(C)N1C(=O)[C@@]2(Cc3ccccc31)c1ccccc1C(=O)N(Cc1ccccc1C(F)(F)F)[C@H]2c1ccc(CO)cc1`, the composite z-score was -0.0569.
Compound `COC(=O)c1ccc(OC)c(/C=C\CC(OC(=O)c2ccncc2)c2ccccc2)c1` (stereo not given) has a composite z-score of 1.79.
`O=C(NC1CC1)[C@@H]1c2ccccc2C(=O)N(C2CCCCC2)[C@H]1c1ccc(CO)cc1` gave a composite z-score of -0.104.

Tested on: not listed separately
Assay: probe aInhba binding on compound microarray – biochemical, small-molecule microarray, 635/667 nm fluorescence, primary screen (AID 1148);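 further: score merges 667nm spot fluorescence with signal-to-noise for antibody binding to printed compounds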
Conditions: higher = more signal
`COC(=O)C(CC#Cc1ccc2c(c1)[C@]1(C(=O)N2)[C@H](c2ccc(OCCO)cc2)N2[C@H](c3ccccc3)[C@H](c3ccccc3)OC(=O)[C@H]2[C@@H]1C(N)=O)C(=O)OC` gave a composite z-score of -0.0719.
`COC(=O)C(CC#Cc1ccc2c(c1)[C@]1(C(=O)N2)[C@H](c2ccccc2OCCO)N2[C@H](c3ccccc3)[C@H](c3ccccc3)OC(=O)[C@H]2[C@@H]1C(=O)N1CCN(c2ncccn2)CC1)C(=O)OC` showed a composite z-score of -0.0695.
`COC(=O)Cn1c(C(=O)N(C)C)cc2c1C[C@H]1CN(C(=O)c3ccccc3)[C@@](Cc3ccccc3)(C(=O)OC)[C@@H]21` showed a composite z-score of 0.105.
`COC(=O)[C@@]1(Cc2ccc(OC)cc2)[C@@H]2[C@@H](CC(=O)[C@H]2CC(=O)C(=O)N(C)C)CN1C(=O)c1ccccc1` showed a composite z-score of 1.83.
With `COC(=O)[C@@]1(Cc2ccccc2)[C@H]2c3cc(C(=O)N(C)C)n(Cc4nc5ccccc5[nH]4)c3C[C@H]2CN1C(=O)c1ccccc1` the composite z-score was 0.337.
`COCCOC(=O)N1C(=O)[C@@]2(c3cc(C#CCCO)ccc31)[C@H](C(=O)N1CCN(c3ncccn3)CC1)[C@H]1C(=O)O[C@H](c3ccccc3)[C@H](c3ccccc3)N1[C@@H]2c1ccc(OCCO)cc1` gave a composite z-score of 0.0528.
Compound `C=C(CCCC)/C(=C/C[C@@H](OC(C)=O)c1cccc(OCCO)c1)c1cc(C(=O)OC)ccc1OC` has a composite z-score of -0.0645.
For `C=CCOC(=O)[C@H]1[C@@H]2C(=O)O[C@@H](c3ccccc3)[C@@H](c3ccccc3)N2[C@@H](c2ccc(OCCOC(=O)[C@H]3C[C@H]4C(=O)NCC(=O)N4[C@H]3c3cccc(OCCO)c3)cc2)[C@]12C(=O)Nc1ccc(I)cc12`, the composite z-score was 0.434.
With `CCOC(=O)C=C1C[C@@H](c2cccc([N+](=O)[O-])c2)O[C@@H](c2cccc([N+](=O)[O-])c2)O1` the composite z-score was 0.503.
Compound `COc1ccc(C#Cc2ccc3c(c2)[C@]2(C(=O)N3)[C@H](c3ccccc3OCCO)N3[C@H](c4ccccc4)[C@H](c4ccccc4)OC(=O)[C@H]3[C@@H]2C(=O)NC[C@H](O)c2ccccc2)cc1` has a composite z-score of -0.0259.
Work on `C=CC[C@H](O)c1ccc(O)c2ccccc12` yielded a composite z-score of -0.101.
Work on `Cc1ccc(S[C@]2(C(=O)NCCN3CCOCC3)CC(=O)N(C(C)C)[C@@H]2c2ccc(CO)cc2I)cc1` yielded a composite z-score of 0.0228.
Work on `CN(C)C(=O)[C@]1(CCS(=O)(=O)c2ccccc2)N=C(c2ccc(OCCCO)cc2)O[C@@H]1c1ccccc1CN=[N+]=[N-]` yielded a composite z-score of -0.0332.
Work on `C[C@H]1C2[C@H](Cc3ccccc3)NC(=O)[C@]23C(=O)N[C@@H](Cc2ccccc2)C(=O)N2CCC[C@H]2C(=O)NC/C=C/CC/C=C/C3[C@@H]2O[C@]12C` (stereo not given in full) yielded a composite z-score of -0.0986.
In the case of `C=CCN1C(=O)[C@]2(O[C@H](CCO)[C@@H]([Si](C)(C)c3ccc(OC)cc3)[C@@H]2C)c2cc(N3C(=O)c4ccccc4Oc4ccccc43)ccc21`, the composite z-score is reported as -0.045.
With `CO[C@H]1O[C@H](CO)[C@@H](OC(=O)Nc2ccccc2)[C@@H]2OC(=O)[C@@H](Cc3ccccc3)C/C=C/C[C@H](Cc3ccccc3)C(=O)O[C@@H]12` the composite z-score was -0.0719.
Work on `COC(=O)[C@@]1(Cc2ccc(OC)cc2)[C@H]2c3cc(C(=O)N(C)C)n(Cc4c(CO)[nH]cc(C)c4=O)c3C[C@H]2CN1C(=O)c1ccccc1` yielded a composite z-score of 0.0219.
In the case of `COc1cccc(C)c1NC(=O)O[C@H]1[C@H](OC(=O)Nc2ccccc2-c2ccccc2)[C@@H](OC(=O)Nc2ccccc2-c2ccccc2)[C@@H](OC)O[C@@H]1CO`, the composite z-score is reported as 0.179.
For `CCCNC(=O)[C@@]1(Sc2ccc(C)cc2)CC(=O)N(Cc2cc(C(F)(F)F)cc(C(F)(F)F)c2)[C@@H]1c1ccc(CO)cc1`, the composite z-score was -0.0963.
Compound `COC(=O)[C@@]1(Cc2ccc(F)cc2)[C@H]2c3cc(C(=O)N(C)C)n(Cc4ccc(C(F)(F)F)nc4)c3C[C@H]2CN1C(=O)c1ccccc1` has a composite z-score of 0.36.
In the case of `COC(=O)[C@@]1(Cc2ccccc2)[C@H]2c3cc(C(=O)N(C)C)n(Cc4ccc(Cl)c(C(F)(F)F)c4)c3C[C@H]2CN1C(=O)c1ccccc1`, the composite z-score is reported as 0.63.
For `CN1C(=O)C2C=CC(C(O)c3ccc(I)cc3)N(N(c3ccccc3)c3ccccc3)C2C1=O` (stereo not given), the composite z-score was -0.0581.
Work on `Cc1ccc(S[C@]2(C(=O)NCc3ccccc3)CC(=O)N(Cc3ccccc3C(F)(F)F)[C@@H]2c2ccc(CO)cc2I)cc1` yielded a composite z-score of 0.144.
`COCCCNC(=O)[C@@]1(CCC(=O)OC(C)(C)C)N=C(c2ccc(OCCCO)cc2)O[C@H]1c1ccccc1` showed a composite z-score of 0.113.
For `C=C(COC)/C(=C/C[C@@H](OC(C)=O)c1cccc(OCCO)c1)c1cnc2ccccc2c1`, the composite z-score was -0.0131.
`COC(=O)[C@@]1(Cc2ccc(F)cc2)[C@H]2c3cc(C(=O)N4CCCC4)n(Cc4ccc(OC(F)(F)F)cc4)c3C[C@H]2CN1C(=O)c1ccccc1` gave a composite z-score of 0.0306.
With `O=C1OCCC/C=C\[C@H]2OC34C=CCN(Cc5ccccc5)C(=O)[C@H]3N(CCO)C(=O)[C@@H]4C12` (stereo not given in full) the composite z-score was 0.225.
For `COC(=O)[C@H](Cc1ccccc1)N1CC(C)(OC)O[C@@H](Cc2ccccc2)[C@H]1/C=C/C1CC1` (stereo not given in full), the composite z-score was -0.0762.
`COc1c(C)cc(-c2cc3c(c(CCc4ccccc4)n2)[Si](C(C)C)(C(C)C)O[C@H]3c2ccccc2)cc1C` showed a composite z-score of -0.128.
In the case of `[N-]=[N+]=Nc1ccccc1C[C@@]1(C(=O)NCc2ccccc2)N=C(c2ccc(OCCCO)cc2)O[C@@H]1c1ccccc1`, the composite z-score is reported as 0.175.
In the case of `C=C(CCCC)/C(=C/C[C@@H](OC(C)=O)c1ccc(OCCO)cc1)c1cc(C(=O)OC)ccc1OC`, the composite z-score is reported as -0.176.
`C=CCNC(=O)[C@H]1[C@@H]2C(=O)O[C@@H](c3ccccc3)[C@@H](c3ccccc3)N2[C@@H](c2ccc(OCCO)cc2)[C@]12C(=O)Nc1ccc(C#Cc3ccc(OC)cc3)cc12` showed a composite z-score of 0.165.
In the case of `CC(C)N1C(=O)[C@@]2(Cc3ccccc31)c1ccccc1C(=O)N(Cc1ccccc1C(F)(F)F)[C@H]2c1ccc(CO)cc1`, the composite z-score is reported as 0.46.
In the case of `COC(=O)c1ccc(OC)c(/C=C\CC(OC(=O)c2ccncc2)c2ccccc2)c1` (stereo not given), the composite z-score is reported as -0.154.
`O=C(NC1CC1)[C@@H]1c2ccccc2C(=O)N(C2CCCCC2)[C@H]1c1ccc(CO)cc1` gave a composite z-score of -0.221.
